From PubChem BioAssay (NCATS) come the findings set out here.

The target of experiment [1] is Cytochrome P450 3A7 (Homo sapiens) (UniProt P24462). As to the kind of experiment: Cytochrome P450 family 3 subfamily A member 7 (CYP3A7) small molecule antagonists: luciferase biochemical qHTS assay (AID 1963596). Further: on the % scale 0 is the no-effect control and ±100 the full control effect; nearly all actives have a fitted effect of over 40% in size. As to conditions: P450-Glo CYP3A7 enzyme luminescence, 1 h; series mostly up to 57.4 µM. A digest of the protocol:
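In this luminescent screen, enzyme and proluciferin substrate meet test compound for 10 min before NADPH regeneration solution drives a 1 h room-temperature reaction; detection reagent halts turnover and luminescence is read 20 min later.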
For orientation: In qHTS, concentration-response curves come from the screen itself.

The nature of experiment [2]: Viability qHTS for spleen associated tyrosine kinase inhibitor (SYKi) naive MV4-11 cells (AID 1963823). Further: nearly all actives have a fitted effect of over 40% in size. To be noted: MV4-11 AML viability, CellTiter-Glo luminescence, 72 h; series mostly up to 45 µM. A digest of the protocol: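 Luminescence from CellTiter-Glo, developed 10 min at room temperature, gave viability of MV4-11 cells never exposed to SYK inhibitor. Cells (500/well) had been incubated with compounds for 72 hr under standard culture conditions.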

A short description of experiment [3]: Cellular viability qHTS for adrenocortical cancer (ACC) cell line SW-13 (AID 1963989).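 Further: cells grown in serum-free medium with ITS supplement; on the % scale 0 is the no-effect control and ±100 the full control effect; nearly all actives have a fitted effect of over 65% in size.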 As to conditions: SW-13 ACC cells viability, CellTiter-Glo, 48 h; activity (max response): active compounds read low. A digest of the protocol: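 SW-13 cells in ITS-supplemented serum-free DMEM were plated overnight, then exposed for 48 h at 37C to compound titrations (up to 46 uM final). Viability was read by CellTiter-Glo luminescence; four-parameter logistic fits gave IC50 and efficacy.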

Experiment [4] can be described thus: Cellular viability qHTS for adrenocortical cancer (ACC) cell line NCI-H295R (AID 1963990).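 Further: 0% = DMSO only wells and -100% = full killing with cytotoxic reference compound; nearly all actives have a fitted effect of over 60% in size.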 To be noted: CellTiter-Glo ATP luminescence, 48 h; series mostly up to 46.1 µM. A digest of the protocol: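 Luminescent ATP read-out (CellTiter-Glo, 20 min RT) after 48 h drug exposure of NCI-H295R cells; a titration up to 46 uM final. Data normalized to doxorubicin (100% inhibition) and DMSO (0%); 4-parameter fit gives IC50, max response.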

Experiment [5] is described as follows: Viability qHTS for spleen associated tyrosine kinase inhibitor (SYKi) drug resistant MV4-11 cells (AID 1963824). Further: nearly all actives have a fitted effect of over 35% in size. Further: potency means the concentration at half of the fitted maximal effect. To be noted: SYKi-resistant MV4-11 viability, CellTiter-Glo, 72 h; series mostly up to 45 µM. A digest of the protocol:
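CellTiter-Glo luminescence, read 10 min after reagent addition, reports viability after a 72 hr compound exposure. Cells are an MV4-11 line made resistant to SYK inhibition, seeded at 500 per well onto compound-containing plates.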

A short description of experiment [6]: Quantitative highthroughput screen to assess conditional lethalithy of NOMO1 cells grown in RPMI1640 with untreated serum (RPMI+s) (AID 1963876). Further: potency means the concentration at half of the fitted maximal effect; nearly all actives have a fitted effect of over 35% in size. As to conditions: NOMO1 AML cells in RPMI+serum, CellTiter-Glo viability, 48 h; series mostly up to 45.8 µM. In a few lines: (§1)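 Each medium arm—HPLM with 10% dialyzed FBS, or RPMI1640 with 5 mM glucose and 10% untreated or dialyzed FBS—was screened against an 11-point, 3-fold compound titration for 48 h at 37 °C, with CellTiter-Glo luminescence as endpoint.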
(In general: In ATP-based viability assays light output follows the ATP content of the culture.)

Experiment [7] can be described thus: Quantitative highthroughput screen to assess conditional lethalithy of NOMO1 cells grown in RPMI1640 with dialyzed fetal bovine serum (RPMI+ds) (AID 1963877). Further: potency means the concentration at half of the fitted maximal effect; nearly all actives have a fitted effect of over 30% in size. As to conditions: NOMO1 in RPMI+dialyzed FBS viability, ATP luminescence, 48 h; series mostly up to 45.8 µM. In a few lines: as §1
The nature of experiment [8]: Quantitative highthroughput screen to assess conditional lethalithy of NOMO1 cells grown in Human Plasma-Like Medium with dialyzed fetal bovine serum (HPLM+ds) (AID 1963878). Further: potency means the concentration at half of the fitted maximal effect; nearly all actives have a fitted effect of over 35% in size. To be noted: NOMO1 AML cells in HPLM+ds, CellTiter-Glo viability, 48 h; series mostly up to 45.8 µM. In a few lines: as §1
Experiment [9] in a line: Quantitative highthroughput screen to assess conditional lethalithy of P12 Ichikawa cells grown in Human Plasma-Like Medium with dialyzed fetal bovine serum (HPLM+ds) (AID 1963879). Further: potency means the concentration at half of the fitted maximal effect; nearly all actives have a fitted effect of over 35% in size. As to conditions: ATP luminescence, 48 h; Potency: viability; series mostly up to 45.8 µM. In a few lines: as §1
The nature of experiment [10]: Quantitative highthroughput screen to assess conditional lethalithy of P12 Ichikawa cells grown in RPMI1640 with dialyzed fetal bovine serum (RPMI+ds) (AID 1963880). To be noted: ATP luminescence, 48 h; Potency: P12-Ichikawa viability; series mostly up to 45.8 µM. A digest of the protocol:
as §1

Experiment [11] can be described thus: Quantitative highthroughput screen to assess conditional lethalithy of P12 Ichikawa cells grown in RPMI1640 with untreated serum (RPMI+s) (AID 1963881). As to conditions: ATP luminescence, 48 h; Potency: viability; series mostly up to 45.8 µM. In a few lines:
as §1

Experiment [12] can be described thus: Quantitative highthroughput screen to assess conditional lethalithy of SEM cells grown in Human Plasma-Like Medium with dialyzed fetal bovine serum (HPLM+ds) (AID 1963882). As to conditions: SEM B-ALL cells in HPLM+ds, CellTiter-Glo viability, 48 h; series mostly up to 45.8 µM. A digest of the protocol: as §1
Experiment [13] can be described thus: Quantitative highthroughput screen to assess conditional lethalithy of SEM cells grown in RPMI1640 with unreated serum (RPMI+s) (AID 1963883). To be noted: SEM B-ALL cells, CellTiter-Glo viability, 48 h; series mostly up to 45.8 µM. A digest of the protocol:
as §1

The nature of experiment [14]: Quantitative highthroughput screen to assess conditional lethalithy of SEM cells grown in RPMI1640 with dialyzed fetal bovine serum (RPMI+ds) (AID 1963884). As to conditions: SEM B-ALL cells, RPMI+dialyzed FBS, CellTiter-Glo viability, 48 h; series mostly up to 45.8 µM. In a few lines: as §1

The structures appear in SMILES notation. Inconclusive results are not listed. A number with no mark means an inactive call. The source made the active and inactive calls. The call rests on the fitted dose curve; in most records, active means well fitted curve in the direction sought with a large enough effect; inconclusive means small, poorly fitted or top-dose-only effect, or another doubt; inactive means no such curve, though single readings can be large; an effect the other way counts as inactive or inconclusive.

Cytochrome P450 3A7 (Homo sapiens), sequence (P24462 whole entry, looked up): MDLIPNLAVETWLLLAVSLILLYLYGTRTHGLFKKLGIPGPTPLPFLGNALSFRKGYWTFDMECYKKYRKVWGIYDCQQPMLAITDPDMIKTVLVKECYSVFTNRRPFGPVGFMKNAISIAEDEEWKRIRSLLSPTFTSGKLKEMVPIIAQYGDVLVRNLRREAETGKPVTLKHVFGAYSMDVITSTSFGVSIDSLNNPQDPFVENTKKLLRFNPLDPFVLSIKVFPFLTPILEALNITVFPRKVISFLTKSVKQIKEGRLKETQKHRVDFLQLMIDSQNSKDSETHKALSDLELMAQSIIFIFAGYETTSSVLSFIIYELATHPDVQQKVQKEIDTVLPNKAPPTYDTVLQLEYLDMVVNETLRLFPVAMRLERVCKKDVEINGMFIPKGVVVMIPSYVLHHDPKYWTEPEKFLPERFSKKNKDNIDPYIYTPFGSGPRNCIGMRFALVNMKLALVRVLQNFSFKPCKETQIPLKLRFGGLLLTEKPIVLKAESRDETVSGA

For `N#CSCC(=O)O`, the Potency result in experiment [1], in experiment [2] and in [4] was “inactive” each time. In addition, in experiment [3], the activity (max response) is 4.51%.

On to `Nc1nc2ncc(CNc3ccc(C(=O)N[C@@H](CCC(=O)O)C(=O)O)cc3)nc2c(=O)[nH]1`, for which the Potency entry in experiment [1], in experiment [2] and in experiment [4] was “inactive” throughout. Moreover, in [3], the activity (max response) was 12.3%.

`Cc1cccc(C)c1OCC(C)N` (centres undefined): the Potency entry in experiment [1], in experiment [2] and in experiment [4] was “inactive” throughout. The activity (max response) in [3] is 2.1%.

As for `Cc1cc(=O)oc2cc(O[C@@H]3SC[C@@H](O)[C@H](O)[C@H]3O)ccc12`, the Potency entry in experiment [1], in experiment [2] and in experiment [4] was “inactive” in each case. The activity (max response) in experiment [3] is 12.3%.

Turning to `O=C(O)c1ccc[n+]([O-])c1`, the Potency entry in experiment [1], in experiment [2] and in experiment [4] was “inactive” throughout.

With `CCCCCC(N)=O`, the Potency result in [1], in experiment [2] and in experiment [4] was “inactive” throughout. The activity (max response) in experiment [3] was 5.46%.

`N[C@H]1C(O)O[C@H](CO)[C@@H](O)[C@@H]1O` (some centres undefined): the Potency result in experiment [1], in [2] and in experiment [4] was “inactive” throughout.

As to `CC12CCC(CC1)C(C)(C)O2`, the Potency entry in [1], in experiment [2] and in [4] was “inactive” in each case.

Regarding `COc1cc(N2CCOCC2)ccc1NC(=O)c1csc(-c2cccnc2)n1`, in experiment [1], the Potency result was “inactive”. Also, the Potency in [5] was 0.259 µM (active).

Regarding `CCc1cc2c(=O)c(-c3nc4ccccc4s3)coc2c(CN2CCCCC2)c1O`, the Potency result in [1] and in [5] was “inactive” in each case.

For `CC(=O)SCC(=O)c1ccc(NS(=O)(=O)c2ccc(OCCCN(C)C)cc2)nc1`, the Potency result in experiment [1] is “inactive”. Further, in experiment [5], the Potency is 2.91 µM (active).

As for `CCNC(=O)N1CCCN(c2ccc(C(=O)NCCc3ccc(Cl)cc3Cl)cc2NC(=O)c2cccc(Cl)c2)CC1`, the Potency entry in experiment [1] was “inactive”. Also, the Potency in experiment [5] was 20.6 µM (active).

For the molecule `CN1CCc2cc(Cl)c(O)cc2[C@@H](c2cccc3c2OCC3)C1`, in experiment [1], the Potency result was “inactive”. The Potency in experiment [5] is 11.6 µM (active).

Consider `CC(CNS(=O)(=O)C(C)C)c1ccc(-c2ccc(C#N)cc2)cc1` (centres undefined), for which the Potency result in experiment [1] is “inactive”. The Potency in experiment [5] is 2.59 µM (active).

With `CS(=O)c1ccc(-c2nc(-c3ccc(F)cc3)c(-c3ccncc3)[nH]2)cc1` (centres undefined), the Potency entry in experiment [1] was “inactive”. In addition, the Potency in experiment [5] was 20.6 µM (active); in experiment [6], 6.79 µM (active); in [7] it was 6.79 µM (active); in [8] it was 6.05 µM (active); in experiment [9] it was 9.59 µM (active); in experiment [10], 8.55 µM (active). The Potency in experiment [11] was 7.62 µM (active); in experiment [12], 7.62 µM (active); in experiment [13] it was 2.41 µM (active); in experiment [14] it was 5.4 µM (active).

Take `CCCNc1ccc2ncc(-c3ccc4[nH]ncc4c3)n2n1`: the Potency result in experiment [1] was “inactive”. In addition, in [5], the Potency is 0.0116 µM (active).

Turning to `CC(C(=O)O)c1ccc(C(=O)c2cccs2)cc1` (centres undefined), the Potency result in [1] and in [5] was “inactive” throughout.

Turning to `c1ccc(C(OC2CCN(CCCc3nn[nH]n3)CC2)c2ccccc2)cc1`, the Potency entry in [1] and in experiment [5] was “inactive” in each case.

Turning to `CCCN1CCC[C@@H](c2cccc(S(C)(=O)=O)c2)C1`, the Potency result in experiment [1] is “inactive”. Also, in [5], the Potency was 10.3 µM (active).

Consider `Clc1ccc2c(c1)C1=NCCN1c1c(-c3noc(C4CC4)n3)ncn1-2`, for which the Potency result in experiment [1] and in experiment [5] was “inactive” throughout.

Consider `Cc1c(C(=O)Nc2ccc(N3CC(C)OC(C)C3)nc2)cccc1-c1ccc(OC(F)(F)F)cc1` (centres undefined), for which the Potency result in [1] was “inactive”. Also, the Potency in experiment [5] was 10.3 µM (active).

Take `CN(C)c1nc(NC2CCC(NC(=O)c3ccc(F)c(F)c3)CC2)nc2ccccc12` (centres undefined): the Potency entry in experiment [1] is “inactive”. In addition, in experiment [5], the Potency was 0.82 µM (active).

As for `Cc1cc2sc(NC(=O)Cc3ccccc3)nc2cc1Cl`, the Potency entry in [1] and in [5] was “inactive” throughout.

Turning to `O=C(c1ccc(Cl)c([N+](=O)[O-])c1)N1CCN(c2ccccc2F)CC1`, the Potency result in [1] was “inactive”. The Potency in [5] was 18.4 µM (active).

As to `C[N+]1(CC2COC(c3ccccc3)(c3ccccc3)O2)CCCCC1` (centres undefined), in [1], the Potency entry is “inactive”. In [5], the Potency is 10 µM (active).

Consider `c1cc(OCCCN2CCCCC2)ccc1CN1CCCCC1`, for which the Potency result in experiment [1] and in [5] was “inactive” in each case.

On to `CN(C)C(=O)C(=O)c1cn(C)c2cc(Cl)c(C(=O)N3CCC(Cc4ccc(F)cc4)CC3)cc12`, for which the Potency entry in experiment [1] is “inactive”. Moreover, the Potency in experiment [5] was 8.2 µM (active).

As to `Cn1c2ccc(NC(=O)c3ccccc3)cc2c(=O)n2nc(C(=O)O)cc12`, the Potency result in experiment [1] and in experiment [5] was “inactive” each time.

For the molecule `O=C(O)CNC(=O)c1ccccc1I`, the Potency entry in [1] and in experiment [5] was “inactive” throughout.

With `Cc1cc(CS(=O)(=O)c2ccccc2)cc(OCc2ccc(CN3CCCC3CO)cc2)c1` (centres undefined), the Potency entry in experiment [1] was “inactive”. In addition, the Potency in experiment [5] is 14.6 µM (active).

Regarding `CCOC(=O)n1ccn(C)c1=S`, the Potency result in experiment [1] and in experiment [5] was “inactive” throughout.

Take `FC(F)(F)c1ccccc1-c1cc(C(F)(F)F)c2nc(C3=NOC4(CCCCC4)C3)[nH]c2c1`: in experiment [1], the Potency result is “inactive”. In addition, the Potency in [5] was 16.4 µM (active).

For the molecule `Cc1nc2sc(C(=O)NCc3ccncc3)c(N)c2c(C)c1Cl`, the Potency entry in experiment [1] and in experiment [5] was “inactive” in each case.

Turning to `COc1ccc(Sc2ccc(NC(=O)c3ccccc3Cl)cc2C#N)cc1`, in experiment [1], the Potency entry was “inactive”. Further, the Potency in [5] was 25.9 µM (active).

On to `COc1ccccc1-c1ccc(-c2cn(C(=O)N3CCCCC3Cc3ccccc3)nn2)cc1` (centres undefined), for which the Potency result in experiment [1] is “inactive”. Further, the Potency in [5] was 14.6 µM (active).

As to `COc1ccccc1N1CCN(CC[C@@](C)(C(=O)C2CCCCC2)c2ccccc2)CC1`, in experiment [1], the Potency result was “inactive”. Moreover, the Potency in experiment [5] was 14.6 µM (active).
